Screens (PubChem)
FadD28 FP inh: inhibitors of FadD28 bisubstrate probe binding, primary screen, biochemical, fluorescence polarization, single point; inhibition, % at 12.5 µM; hit rate 0.22% among 360,000; in the data active = inhibition above about 8.5%, passing the limit was not always enough
FBA Mtb inh: Mtb FBA enzyme inhibitors, primary screen, biochemical, fluorescence, strain H37Rv | Fructose-bisphosphate aldolase (Mycobacterium tuberculosis (strain ATCC 25618 / H37Rv)), … | purified M. tuberculosis FBA, fluorescence read-out | inhibition, % at 1 µM | hit rate 2.3% among 360,000 | AID 588726, 2011;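 note: 0% = vehicle and 100% = reference inhibitor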
Rv3671c protease: Rv3671c serine protease inhibitors, primary screen, biochemical, fluorescence polarization, M. tuberculosis H37Rv; P9WHR9; inhibition, % at 5.96 µM; hit rate 0.048% among 320,000; in the data active = inhibition above about 38%;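 note: extracellular domain of Rv3671c used as enzyme; 0% = enzyme with DMSO and 100% = no enzyme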
Target sequence (P9WHR9 whole entry, looked up, the tested form may be a part): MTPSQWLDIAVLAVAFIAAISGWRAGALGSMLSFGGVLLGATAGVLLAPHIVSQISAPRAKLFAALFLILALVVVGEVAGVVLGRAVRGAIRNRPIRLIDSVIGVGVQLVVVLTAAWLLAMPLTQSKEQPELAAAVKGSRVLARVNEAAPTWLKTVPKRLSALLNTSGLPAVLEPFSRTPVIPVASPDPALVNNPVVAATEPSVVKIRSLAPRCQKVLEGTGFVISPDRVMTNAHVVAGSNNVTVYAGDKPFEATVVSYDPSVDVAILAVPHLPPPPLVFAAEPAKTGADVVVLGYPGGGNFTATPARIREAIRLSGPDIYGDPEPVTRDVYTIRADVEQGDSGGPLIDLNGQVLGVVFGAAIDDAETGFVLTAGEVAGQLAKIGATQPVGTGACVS
BioA inh: M. tuberculosis BioA enzyme inhibitors, primary screen, biochemical, plate reader, single point, HTS; inhibition, % at 9.99 µM; purified M. tuberculosis BioA enzyme; AID 602481, 2012; hit rate 0.096% among 360,000; in the data active = inhibition above about 40%
GDH-TPI counter-1: GDH-TPI coupling enzyme inhibitors, primary screen, artefact control for M. tuberculosis FBA inhibitor project, biochemical, absorbance, full deck; GDH-TPI coupled enzyme counterscreen, NADH absorbance; inhibition, % at 4.8 µM; hit rate 1.2% among 360,000; in the data active = inhibition above about 30%;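 note: 0% = DMSO wells and 100% = wells lacking the enzyme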
Mtb FBA confirm: M. tuberculosis aldolase blockers, biochemical, fluorescence, strain H37Rv, confirmation; shares compounds with FBA Mtb inh; purified M. tuberculosis FBA, fluorescence read-out; inhibition, % at 1 µM; hit rate 78% among 5,600; AID 651616, 2012;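 note: 0% = vehicle wells and 100% = reference inhibitor wells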
GDH-TPI counter-2: GDH-TPI coupling enzyme inhibitors, artefact control for M. tuberculosis FBA inhibitor project, biochemical, fluorescence, high throughput; shares compounds with FBA Mtb inh; inhibition, % at 1 µM; hit rate 81% among 5,600; GDH-TPI coupled enzyme counterscreen; AID 652141, 2013; in the data active = inhibition above about 10%
Numbers without * were called inactive; nt = no result given; + = active, no number. Sampled rows, rich in hits. Any-hit rate of the full collection: about 3%. Cut-off read from the data, not from the text of the source, unless noted: active = inhibition above about 27%; inactive = the rest.

SMILES | FadD28 FP inh | FBA Mtb inh | Rv3671c protease | BioA inh | GDH-TPI counter-1 | Mtb FBA confirm | GDH-TPI counter-2
CCCN1C[C@@H](C)[C@@H](OC)CN(C)C(=O)c2ccc(NC(=O)c3cccc(OC)c3)cc2OC[C@@H]1C | nt | nt | nt | -2.9 | nt | nt | nt
COc1ccc(CNC(=O)CCCC2=NS(=O)(=O)c3ccccc3N2)cc1 | -3.1 | 101.7* | -0.7 | -0.6 | 4.4 | 132.2* | 139.0*
O=C(c1ccc2nc(-c3ccccc3)c(-c3ccccc3)nc2c1)N1CCCCC1 | -3.9 | 33.5* | 8.0 | nt | 14.6 | 92.6* | 63.5*
COc1cc(-c2cc(C(=O)OCC(=O)NC3CC3)c3ccccc3n2)cc(OC)c1OC | -2.6 | -0.5 | -6.4 | -0.2 | 8.2 | nt | nt
COc1ccc(-n2cc(CN[C@H]3CCCCNC3=O)c(-c3cccc(F)c3)n2)cc1 | -2.5 | 56.6* | 2.3 | 1.1 | 6.2 | -4.1 | -1.1
CC(C)CNC(=O)c1c(N)n(Cc2ccc3c(c2)OCO3)c2nc3ccccc3nc12 | -3.7 | 27.4* | -87.0 | -0.2 | 11.7 | 79.2* | 66.3*
Cc1ccc(-c2cc(C(=O)N3CC(C)CC(C)C3)c3ccccc3n2)o1 (stereo unspecified) | -2.3 | 24.4 | 5.1 | -0.6 | 3.0 | nt | nt
COc1cc(/C=N/NC(=O)c2ccc(N(C)S(=O)(=O)c3ccccc3)cc2)cc(OC)c1OC | -9.7 | 2.3 | 5.5 | nt | 19.2 | nt | nt
C[C@H](CO)N1C[C@H](C)[C@@H](CN(C)C(=O)NC2CCCCC2)Oc2ncc(C#CCN(C)C)cc2C1=O | nt | nt | nt | -0.1 | nt | nt | nt
CCOC(=O)c1sc2nc(C(C)C)c3c(c2c1N)CCC3 | -1.4 | 28.8* | 3.1 | 0.3 | 4.4 | 95.8* | 82.2*
O=C(C[C@H]1C=C[C@H](NC(=O)NC2CCCCC2)[C@@H](CO)O1)NCc1ccc(Cl)cc1 | nt | nt | nt | 0.2 | nt | nt | nt
CCOCCNC(=O)c1ccc2c3c(cccc13)CC2 | -0.9 | 80.7* | 1.1 | -0.3 | 1.2 | 47.3* | 36.1*
C[C@@H]1CN([C@H](C)CO)C(=O)Cc2cc(NC(=O)c3ccncc3)ccc2O[C@H]1CN(C)Cc1ccc(C(=O)O)cc1 | nt | nt | nt | 2.7 | nt | nt | nt
Cc1cc2nc(-c3cccnc3SCC(=O)NCc3ccco3)[nH]c2cc1C | -5.5 | 40.5* | -14.0 | nt | 17.4 | 3.0 | -3.2
CCOC(=O)N1CCC(NC(=O)C2CCN(c3ccc(N4CCOCC4)nn3)CC2)CC1 | -0.9 | 30.6* | 0.4 | nt | 13.0 | 123.3* | 106.6*
Cc1ccc(C)c(-n2c3nc(=O)n(C)c(=O)c-3cc3ccccc32)c1 | -0.9 | 100.3* | 9.8 | nt | 19.0 | + | +
COc1ccc2cc(C(=O)NCc3ccccc3)c(=O)oc2c1 | -1.3 | 32.9* | -4.1 | -2.1 | 16.3 | 65.3* | 49.6*
CC1(C)Oc2ccc3ccc(=O)oc3c2/C(=C/N)C1=O | -4.9 | 1.2 | 0.3 | 0.2 | 15.6 | nt | nt
O=C(NCc1ccc(F)cc1)c1ccc(CS(=O)(=O)Cc2ccccc2F)o1 | -2.4 | 55.0* | -9.6 | 12.4 | 1.9 | 95.2* | 82.6*
COCCn1nc2cc(C(=O)NCc3cc(C(F)(F)F)cc(C(F)(F)F)c3)ccc2c1OC | -1.0 | 47.1* | -4.0 | -1.2 | 6.3 | 56.9* | 41.5*
C[C@H](CO)N1C[C@H](C)[C@H](CN(C)C(=O)Cc2ccncc2)Oc2cc(C#CC3CCCC3)ccc2S1(=O)=O | nt | nt | nt | -0.1 | nt | nt | nt
COc1ccc(S(=O)(=O)N(C)C[C@H]2Oc3ccc(NC(=O)Nc4c(C)noc4C)cc3CC(=O)N([C@H](C)CO)C[C@H]2C)cc1 | nt | nt | nt | -0.3 | nt | nt | nt
Cc1ccc(C(=O)N/C(=C\c2cn(C)c3ccccc23)C(=O)NCCCN2CCOCC2)cc1 | -1.1 | -0.6 | -4.8 | nt | 22.9 | nt | nt
CCc1cc(=O)oc2c(C)c(OC(C)C(=O)N3CCC[C@@H]3C(=O)O)ccc12 (stereo partly specified) | -0.1 | 42.0* | 2.1 | -0.6 | 17.6 | 53.7* | 61.5*
C[C@H](CO)N1C[C@H](C)[C@H](CN(C)C(=O)CC2CC2)Oc2cc(C3=CCCC3)ccc2S1(=O)=O | nt | nt | nt | -0.5 | nt | nt | nt
SMILES | FadD28 FP inh | FBA Mtb inh | Rv3671c protease | BioA inh | GDH-TPI counter-1 | Mtb FBA confirm | GDH-TPI counter-2
C=CCOc1c2ccc(C(=O)NC3CCCc4ccccc43)cc2nn1C (stereo unspecified) | -1.3 | 15.5 | -4.3 | -0.6 | 4.8 | nt | nt
COCCCN1CN(S(=O)(=O)c2ccc(C)cc2C)c2nc3ccccc3nc21 | -1.1 | 28.2* | 0.4 | 3.1 | 31.9* | 70.6* | 68.8*
CC(C)Cn1c(N)c(C(=O)NCC2CCCO2)c2nc3ccccc3nc21 (stereo unspecified) | -6.0 | 85.3* | -11.6 | 3.2 | 20.1 | 60.5* | 35.3*
Nc1c(C(=O)NC2CCCC2)c2nc3ccccc3nc2n1N | -2.0 | 2.5 | 8.1 | -0.9 | 8.8 | nt | nt
Cc1nc2nc(Cc3ccccc3)[nH]n2c(=O)c1Cl | 0.2 | 29.4* | -0.9 | -0.5 | -6.6 | 49.4* | 50.0*
NC(=NCCc1ccccc1)NC(=O)c1cc(Cl)ccc1O | 2.4 | 45.9* | 4.0 | nt | 4.8 | 89.5* | 76.9*
CC(=O)Nc1cnc(/C=C\CCCO)cn1 | -3.9 | 31.6* | nt | -2.6 | 14.2 | 0.6 | -4.0
CN1C(=O)c2cc(NC(=O)c3ccc(F)cc3)ccc2OC[C@H]2O[C@@H](CC(=O)N3CCOCC3)CC[C@H]21 | nt | nt | nt | 0.0 | nt | nt | nt
CC1=Nc2ccccc2/C1=C/c1c(N)n2c(S(=O)(=O)C(C)C)nsc2nc1=O | 4.7 | 1.0 | -1.8 | 0.9 | -1.9 | nt | nt
Cc1noc(NS(=O)(=O)c2ccc(N/C=C\C(=O)c3ccncc3)cc2)c1C | 1.0 | -2.3 | -2.3 | -2.2 | 19.6 | nt | nt
CCCc1cc(=O)oc2c(C)c(OC(C)C(=O)NCc3ccccn3)ccc12 (stereo unspecified) | -3.0 | 15.1 | 1.4 | 4.0 | 10.6 | nt | nt
CCOC(=O)CCc1c(C)n(CC)c2cc(-c3ccccc3OC)nn2c1=O | -1.4 | 66.5* | -2.5 | 6.3 | 7.6 | + | +
CCc1ccc2nc(N=C(N)N)nc(C)c2c1 | -1.4 | 40.0* | 8.0 | nt | 6.2 | 177.3* | 133.0*
COc1ccc(OC)c2c1C(=O)C(Cl)=C(Cl)C2=O | -0.9 | -2.3 | 0.9 | -1.7 | 3.1 | nt | nt
O=C(Nc1ccccc1)N[C@@H]1CC[C@@H](CCNC(=O)c2ccccc2F)O[C@H]1CO | nt | nt | nt | 0.6 | nt | nt | nt
Cc1cc(OC(=O)c2cccs2)c2c3c(c(=O)oc2c1)CCCC3 | -1.5 | 5.0 | -1.7 | nt | 4.2 | nt | nt
